In PubChem BioAssay (Tox21):
Inconclusive results are not listed. A call without a number means that no potency is given here. Active and inactive are the calls of the source. Unless noted, calls come from the whole dose curve; as a rule, active = well fitted curve in the direction sought with a large enough effect in the repeat runs; inconclusive = weak or mixed curves; inactive = no such curve, though single readings can be large; an effect the other way counts as inactive or inconclusive.

Legend:
[1] = qHTS assay to identify small molecule antagonists of the glucocorticoid receptor (GR) signaling pathway - cell viability counter screen (AID 720693); note: nearly all actives have a fitted effect of over 55% in size
[2] = qHTS assay for identifying genotoxic compounds that show differential cytotoxicity against isogenic chicken DT40 cell lines with known DNA damage response pathways - wild type cell line (AID 743012); note: nearly all actives have a fitted effect of over 60% in size; note: potency is the fitted concentration of half-maximal effect
Method in brief: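 CellTiter-Glo luminescence readout of viability in wild type DT40 cells after 40 h compound exposure at 37 C/5% CO2; 300 cells/well; reagent incubated 30 min at room temperature before reading.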

[3] = qHTS assay for identifying genotoxic compounds that show differential cytotoxicity against isogenic chicken DT40 cell lines with known DNA damage response pathways - Rad54/Ku70 mutant cell line (AID 743015); note: nearly all actives have a fitted effect of over 60% in size; note: potency is the fitted concentration of half-maximal effect
[4] = qHTS assay to identify small molecule antagonists of the androgen receptor (AR) signaling pathway - cell viability counter screen (AID 743033; note: nearly all actives have a fitted effect of over 45% in size)
[5] = target: Androgen receptor (Homo sapiens) (UniProt P10275); experiment: qHTS assay to identify small molecule antagonists of the androgen receptor (AR) signaling pathway (AID 743035; active = well fitted inhibition curve with a large enough effect in the signal ratio in the repeat runs, not every such curve was filed as active; the % refers to the signal ratio; note: potency is the fitted concentration of half-maximal effect)
Androgen receptor (Homo sapiens), sequence (P10275 whole entry, looked up): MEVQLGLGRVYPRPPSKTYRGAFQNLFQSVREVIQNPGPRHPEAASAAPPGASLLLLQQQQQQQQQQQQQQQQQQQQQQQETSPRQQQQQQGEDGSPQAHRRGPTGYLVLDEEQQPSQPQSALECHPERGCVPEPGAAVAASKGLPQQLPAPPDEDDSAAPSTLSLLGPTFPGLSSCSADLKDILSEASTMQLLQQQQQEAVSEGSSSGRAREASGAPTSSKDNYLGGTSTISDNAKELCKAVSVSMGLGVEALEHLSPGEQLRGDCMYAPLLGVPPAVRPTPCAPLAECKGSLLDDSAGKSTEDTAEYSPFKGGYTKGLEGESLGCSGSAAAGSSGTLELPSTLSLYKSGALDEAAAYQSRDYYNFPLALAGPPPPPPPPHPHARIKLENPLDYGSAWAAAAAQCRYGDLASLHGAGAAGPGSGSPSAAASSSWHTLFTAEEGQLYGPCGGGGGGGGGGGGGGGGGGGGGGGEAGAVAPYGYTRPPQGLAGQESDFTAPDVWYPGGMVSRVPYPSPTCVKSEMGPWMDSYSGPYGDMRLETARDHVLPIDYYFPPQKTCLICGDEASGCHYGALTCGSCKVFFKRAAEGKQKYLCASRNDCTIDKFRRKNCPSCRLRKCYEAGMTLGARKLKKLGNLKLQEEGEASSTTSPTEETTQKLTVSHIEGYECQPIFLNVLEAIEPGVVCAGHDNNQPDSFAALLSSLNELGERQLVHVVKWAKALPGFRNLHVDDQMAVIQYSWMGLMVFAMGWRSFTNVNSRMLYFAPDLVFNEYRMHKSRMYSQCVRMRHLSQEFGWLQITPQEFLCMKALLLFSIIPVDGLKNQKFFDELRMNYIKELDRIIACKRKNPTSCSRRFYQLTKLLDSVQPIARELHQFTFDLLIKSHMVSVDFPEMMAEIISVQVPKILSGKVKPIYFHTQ
Method in brief: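 AR-bla HEK293 reporter cells; 4 h settle at 37C/5% CO2; compound + R1881 agonist, 16 h at 37C; LiveBLAzer B/G FRET substrate 2 h RT; fluorescence intensity read. qHTS format.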

[6] = target: Androgen receptor (Homo sapiens) (UniProt P10275); experiment: qHTS assay to identify small molecule agonists of the androgen receptor (AR) signaling pathway (AID 743036; active = well fitted activation curve with a large enough effect in the signal ratio in the repeat runs, with a control signal flat, not every such curve was filed as active; the % refers to the signal ratio)
Method in brief: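 AR-bla HEK293 cells, 2,000/well; 4 h preincubation 37C/5% CO2; compound (DMSO) 16 h at 37C; LiveBLAzer B/G FRET substrate 2 h RT; fluorescence intensity read-out.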

[7] = target: Androgen receptor (Homo sapiens) (UniProt P10275); experiment: qHTS assay to identify small molecule agonists of the androgen receptor (AR) signaling pathway using the MDA cell line (AID 743040; note: nearly all actives have a fitted effect of over 20% in size; note: potency is the fitted concentration of half-maximal effect)
Method in brief: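 Testing was done with the MDA-kb2 AR-luc line, a human breast carcinoma stably transfected with MMTV-luciferase containing AR and GR response elements. Cells were exposed 16 h at 37C before ONE-Glo luminescence detection.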

[8] = qHTS assay to identify small molecule antagonists of the androgen receptor (AR) signaling pathway using the MDA cell line - cell viability counter screen (AID 743041; note: nearly all actives have a fitted effect of over 45% in size)
Method in brief: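 Compound exposure lasted 16 h at 37C in MDA-kb2 AR-luc cells stimulated with R1881. Protease-based CellTiter-Fluor reagent was applied for the final 30 min and fluorescence measured.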

[9] = target: Androgen receptor (Homo sapiens) (UniProt P10275); experiment: qHTS assay to identify small molecule antagonists of the androgen receptor (AR) signaling pathway using the MDA cell line (AID 743042; note: nearly all actives have a fitted effect of over 55% in size)
Method in brief: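 MDA-kb2 breast carcinoma cells carrying MMTV-luciferase (AR/GR responsive) were co-treated with compounds and the agonist R1881 for 16 h at 37C. Inhibition read as ONE-Glo luminescence; CellTiter-Fluor fluorescence measured in parallel for cytotoxicity.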

[10] = qHTS assay for identifying genotoxic compounds that show differential cytotoxicity against isogenic chicken DT40 cell lines with known DNA damage response pathways - Rev3 mutant cell line (AID 743014); note: potency is the fitted concentration of half-maximal effect; nearly all actives have a fitted effect of over 55% in size

## CCCC(=O)N1CCCN(c2nc(N)c3cc(OC)c(OC)cc3n2)CC1
[1]
  Potency: inactive
[2]
  Potency: inactive
[3]
  Potency: inactive
[4]
  Potency: inactive
[5]
  Potency: inactive
[6]
  Potency: inactive
[7]
  Potency: inactive
[8]
  Potency: inactive
[9]
  Potency: inactive

## CC1(C)N=C(N)N=C(N)N1c1ccc(Cl)cc1
[1]
  Potency: inactive
[2]
  Potency: 0.422 µM (active)
[10]
  Potency: 422 nM (active)
[3]
  Potency: 1.19 µM (active)
[8]
  Potency: inactive

## CC1CC(OC(=O)C(O)c2ccccc2)CC(C)(C)C1 (stereo not drawn)
[1]
  Potency: inactive
[2]
  Potency: 11.9 µM (active)
[3]
  Potency: 21.1 µM (active)
[4]
  Potency: inactive
[8]
  Potency: inactive

## CN(C)CCOc1ccccc1Cc1ccccc1 (tested in a mixture with another compound)
[1]
  Potency: inactive
[2]
  Potency: 26.6 µM (active)
[3]
  Potency: 29.8 µM (active)
[4]
  Potency: inactive
[8]
  Potency: inactive

## Cc1nc(NS(=O)(=O)c2ccc(N)cc2)nc(C)c1Br
[1]
  Potency: inactive
[2]
  Potency: inactive
[3]
  Potency: inactive
[4]
  Potency: inactive
[8]
  Potency: inactive

## CC(=O)Nc1c(I)c(C(=O)N[C@H]2C(O)O[C@H](CO)[C@@H](O)[C@@H]2O)c(I)c(N(C)C(C)=O)c1I (stereo partly drawn)
[1]
  Potency: inactive
[2]
  Potency: inactive
[3]
  Potency: inactive
[4]
  Potency: inactive
[8]
  Potency: inactive

## CC(C)[C@@H]1CC[C@@H](C)C[C@H]1OC(=O)c1ccccc1O
[1]
  Potency: inactive
[2]
  Potency: inactive
[3]
  Potency: inactive
[4]
  Potency: inactive
[7]
  Potency: inactive
[8]
  Potency: inactive
[9]
  Potency: inactive

## COc1cc(NCCCC(C)N)c2ncccc2c1 (stereo not drawn)
[1]
  Potency: inactive
[2]
  Potency: 29.8 µM (active)
[3]
  Potency: 21.1 µM (active)
[4]
  Potency: inactive
[7]
  Potency: inactive
[8]
  Potency: inactive
[9]
  Potency: inactive

## CCOC(=O)C1=C[C@@H](OC(CC)CC)[C@H](NC(C)=O)[C@@H](N)C1
[1]
  Potency: inactive
[2]
  Potency: inactive
[3]
  Potency: inactive
[4]
  Potency: inactive
[8]
  Potency: inactive

## C[C@]12CCC(=O)C=C1CC[C@@H]1[C@@H]2[C@@H](O)C[C@@]2(C)[C@H]1CC[C@]2(O)C(=O)COP(=O)(O)O
[1]
  Potency: inactive
[2]
  Potency: inactive
[3]
  Potency: inactive
[4]
  Potency: inactive
[8]
  Potency: inactive

## O=C(NCCNCC(O)COc1ccc(O)cc1)N1CCOCC1 (stereo not drawn)
[1]
  Potency: inactive
[2]
  Potency: inactive
[3]
  Potency: inactive
[4]
  Potency: inactive
[8]
  Potency: inactive

## CC(=O)O[C@]1(C(C)=O)CC[C@H]2[C@@H]3CCC4=CC(=O)CC[C@]4(C)[C@@]3(F)[C@@H](O)C[C@@]21C
[1]
  Potency: inactive
[2]
  Potency: inactive
[3]
  Potency: inactive
[4]
  Potency: inactive
[5]
  Potency: 8.49 µM (active)
[7]
  Potency: 53.1 nM (active)
[8]
  Potency: inactive
[9]
  Potency: inactive

## C=CCOc1ccc(CC(=O)O)cc1Cl
[1]
  Potency: inactive
[2]
  Potency: inactive
[3]
  Potency: inactive
[4]
  Potency: inactive
[8]
  Potency: inactive

## N[C@@H](C(=O)N[C@@H]1C(=O)N2C(C(=O)O)=C(Cl)CC[C@H]12)c1ccccc1
[1]
  Potency: inactive
[2]
  Potency: inactive
[3]
  Potency: inactive
[4]
  Potency: inactive
[8]
  Potency: inactive

## CC(=O)Oc1cccc(C(=O)O)c1OC(C)=O
[1]
  Potency: inactive
[2]
  Potency: inactive
[3]
  Potency: inactive
[4]
  Potency: inactive
[8]
  Potency: inactive

## CCCCCCCCCCCCCCCC(=O)OC[C@@H](O)[C@H]1OC[C@H](O)[C@H]1O
[1]
  Potency: inactive
[2]
  Potency: inactive
[3]
  Potency: inactive
[4]
  Potency: inactive
[8]
  Potency: inactive

## O=C(O)CN(CC(=O)O)CC1=CC2C(=CC1=O)Oc1cc(O)c(CN(CC(=O)O)CC(=O)O)cc1C21OC(=O)c2ccccc21 (stereo not drawn)
[1]
  Potency: inactive
[2]
  Potency: inactive
[3]
  Potency: inactive
[4]
  Potency: inactive
[7]
  Potency: inactive
[9]
  Potency: inactive

## Nc1nc2c(c(=O)[nH]1)N(C=O)C(CNc1ccc(C(=O)N[C@@H](CCC(=O)O)C(=O)O)cc1)CN2 (stereo partly drawn)
[1]
  Potency: inactive
[2]
  Potency: inactive
[3]
  Potency: inactive
[4]
  Potency: inactive
[5]
  Potency: inactive
[7]
  Potency: inactive
[8]
  Potency: inactive
[9]
  Potency: inactive

## Cc1cc(C)c(NC(=O)C[C@H](CC(=O)O)c2cccc3ccccc23)c(C(=O)N2CCC3(CCCC3)CC2)c1
[1]
  Potency: inactive
[2]
  Potency: inactive
[3]
  Potency: inactive
[4]
  Potency: inactive
[7]
  Potency: inactive
[8]
  Potency: inactive
[9]
  Potency: inactive

## Cc1cccc(C)c1NC(=O)NC1=CCCN1C
[1]
  Potency: inactive
[2]
  Potency: inactive
[3]
  Potency: inactive
[4]
  Potency: inactive
[5]
  Potency: inactive
[7]
  Potency: inactive
[8]
  Potency: inactive
[9]
  Potency: inactive

## CCc1ccc(S(=O)(=O)O)cc1
[1]
  Potency: inactive
[2]
  Potency: inactive
[3]
  Potency: inactive
[4]
  Potency: inactive
[5]
  Potency: inactive
[7]
  Potency: inactive
[8]
  Potency: inactive
[9]
  Potency: inactive

## O=[N+]([O-])O[C@@H]1CO[C@H]2[C@@H]1OC[C@@H]2O
[1]
  Potency: inactive
[2]
  Potency: inactive
[3]
  Potency: inactive
[4]
  Potency: inactive
[8]
  Potency: inactive

## CNc1cc(OC)c(C(=O)N[C@H]2CCN(Cc3ccccc3)[C@H]2C)cc1Cl
[1]
  Potency: inactive
[2]
  Potency: 5.96 µM (active)
[3]
  Potency: 8.41 µM (active)
[4]
  Potency: inactive
[8]
  Potency: inactive
